Our source for the outcome values is PubChem BioAssay (EPA / NIEHS).

Active and inactive are the calls of the source. Rule for the calls: active = hit-call score of the fitted dose curve at least 0.9, where 1 is the maximum; inactive = score below 0.9.

The nature of this test: ATG_M_06_CIS: Attagene CIS-FACTORIAL HepG2 Assay for M06 Transcription Factor (Internal Marker) (AID 2282950). To be noted: HepG2 Attagene CIS-FACTORIAL M06 internal marker reporter; actives raise or lower the signal. The protocol:
ATG_CIS is a cell-based, multiplexed-readout assay that uses HepG2, a human liver cell line, with measurements taken at 24 hours after chemical dosing in a 24-well plate.ATG_M_06_CIS is one of 52 assay component(s) measured or calculated from the ATG_CIS assay. It is designed to make measurements of mRNA induction, a form of inducible reporter, as detected with fluorescence intensity signals by Reverse transcription polymerase chain reaction (RT-PCR) and Capillary electrophoresis technology.Data from the assay component ATG_M_06_CIS was analyzed into 1 assay endpoint. This assay endpoint, ATG_M_06_CIS, was analyzed with bidirectional fitting relative to DMSO as the negative control and baseline of activity. Using a type of inducible reporter, measures of mRNA for gain or loss-of-signal activity can be used to understand the background control at the transcription factor-level as they relate to the gene . Furthermore, this assay endpoint can be referred to as a secondary readout, because this assay has produced multiple assay endpoints where this one serves a background control function. To generalize the intended target to other relatable targets, this assay endpoint is annotated to the background measurement intended target family, where the subfamily is internal marker.
Human liver HepG2 cells are transiently transfected with multiple reporter transcription units (MRTUs) in 6-well plates using FuGene 6 reagent (Roche; 3 ml FuGene/1 mg DNA). The MRTU constructs are regulated by a cis-regulating element (promoter). […] A major difference between the CIS and TRANS system is that in CIS activities of endogenous TFs are measured, whereas the TRANS assay evaluates changes in activities of exogenous, chimeric NR-Gal4 proteins. […] At the end of 24 hour incubation, total RNA was isolated using TriZol reagent (Invitrogen). The isolated RNA is then reverse-transcribed using oligo(dT) primer and Mo-MLV reverse transcriptase (Invitrogen) with DNAse I (Ambion) treatment for 30 min. The one-tenth of the produced cDNA was amplified by PCR using Taq DNA polymerase (Invitrogen) and two reporter sequence-specific primers. The PCR products were fluorescently labeled by primer extension with 6-arboxyfluorescein (6-FAM) 5'-labeled reporter sequence-specific primer (2 min at 95 C, 20 s at 68 C and 10 min at 72 C) and these products were digested with 5U of HpaI (New England Biolabs) for 2h at 37 C. The fragments were purified using Qiaquick PCR columns (Qiagen), analyzed on an ABI 3130xL genetic analyzer (Applied Biosystems) with peak positions identified by using a set of X-rhodamine (ROX)-labeled MapMarker1000 molecular weight standards (BioVentures). The raw capillary electrophoresis data was processed using Attagraph software (Attagene).
In the case of `CN(C)CCC#N`, the molecule was classed as inactive.

As for `CC(C)CCCCCCCOP(=O)(Oc1ccccc1)Oc1ccccc1`, the molecule was classed as inactive.

On to `c1cc(OCC2CO2)ccc1Cc1ccc(OCC2CO2)cc1` (stereo not given), for which the result was inactive. In the case of `Cc1ncc(C[n+]2csc(CCO)c2C)c(N)n1` it was “inactive”; in that of `CC(=O)C=Cc1ccccc1`, “inactive”; in that of `CC1CCCC1.[C-]#[O+].[C-]#[O+].[C-]#[O+].[Mn]`, “inactive”. Take `c1ccc(P(c2ccccc2)c2ccccc2)cc1`: the molecule was called inactive.

On to `CC1(C)CC(=O)CC(C)(C)N1[O]`, for which the result was inactive. With `C[N+](=O)[O-]` the entry was “inactive”. Take `O=S(=O)(O)OOS(=O)(=O)O`: the call was inactive. For the molecule `CN1C[C@H](C(=O)N[C@]2(C)O[C@@]3(O)[C@@H]4CCCN4C(=O)[C@H](Cc4ccccc4)N3C2=O)C=C2c3cccc4[nH]cc(c34)C[C@H]21`, the molecule was called inactive. In the case of `Cc1ccc(N(SC(F)(Cl)Cl)S(=O)(=O)N(C)C)cc1` it was “inactive”. With `CC1CCC(=O)O1` (stereo not given) the entry was “inactive”; with `O=C(CCl)c1ccccc1`, “inactive”. In the case of `CC[N+](=O)[O-]` it was “inactive”; in that of `O=C(O)COc1ccccc1`, “inactive”. Regarding `CCc1cc(C)cc(CC)c1-c1c(OC(=O)C(C)(C)C)n2n(c1=O)CCOCC2`, the molecule was called inactive. Consider `CCOC(=O)C1OC1(C)c1ccccc1` (stereo not given), for which the call was inactive. With `CC(=O)c1cc2c(cc1C)C(C)(C)C(C)CC2(C)C` (stereo not given) the entry was “inactive”; with `O=CNC(N1CCN(C(NC=O)C(Cl)(Cl)Cl)CC1)C(Cl)(Cl)Cl` (stereo not given), “inactive”; with `COc1ccc(CO)cc1`, “inactive”. As to `C=CCc1ccc(OC(=O)Cc2ccccc2)c(OC)c1`, the molecule was classed as inactive.

Turning to `COc1cc(OC)c(OC)cc1C=O`, the result was inactive. Take `CC(C)[C@@H](C(=O)O[C@@H](C#N)c1cccc(Oc2ccccc2)c1)c1ccc(Cl)cc1`: the result was inactive. In the case of `CC1(C)C(=O)NC(=O)NC1=O` it was “inactive”.

Consider `CC(C)(c1cc(Cl)c(O)c(Cl)c1)c1cc(Cl)c(O)c(Cl)c1`, for which the outcome was inactive. With `O=[N+]([O-])O`, the molecule was called inactive. For the molecule `O=[N+]([O-])c1cc([N+](=O)[O-])c2ccccc2c1`, the outcome was inactive. In the case of `O=[N+]([O-])C=Cc1ccccc1` it was “inactive”; in that of `CCCCCCC1CCOC1=O` (stereo not given), “inactive”.

Take `CN(N=O)c1ccccc1`: the molecule was called inactive. In the case of `O=C1Nc2ccc(Cl)cc2C(c2ccccc2)=NC1O` (stereo not given) it was “inactive”. Take `C=COCCCl`: the result was inactive. Regarding `COc1ncc(F)c2nc(S(=O)(=O)Nc3c(F)cccc3F)nn12`, the outcome was inactive. In the case of `COC(=O)COc1ccc(Cl)cc1Cl` it was “inactive”; in that of `Oc1cc(Cl)ccc1Cl`, “inactive”; in that of `CCCC=NO`, “inactive”. In the case of `CCOP(O)OCC` it was “inactive”; in that of `C=CC(=O)OCCCCOC(=O)C=C`, “inactive”.

With `[CH3][Sn]([Cl])([Cl])[Cl]`, the outcome was inactive.
